The supplement of paper PMC6555819

Tests used:
Assay in all cases: PBM binding z-score (relative to random genomic background probes); higher = stronger binding; sequences stand for … in GC…GCGATTGACAGCGTAGAATGAAGG
[1] = tested on: FXR:RXRa (NR concentration 270 nM, RXRa partner concentration 90 nM)
How it was run: (§1)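 Custom Agilent 4×180K protein-binding microarrays carried double-stranded probes. Their 34-nt variable regions held direct-repeat seeds, single-nucleotide variants, half-site ablations and random human genomic background sequences. Arrays were incubated 1 h with ligand-free nuclear receptor dimers in PBS pH 7.4, 2% milk, 0.02% Triton X-100, 1 mM DTT, 0.2 mg/mL BSA and 0.4 mg/ml salmon testes DNA. Antibodies against each partner (one per run) detected binding, and scanned fluorescence was regression-normalized. Binding z-scores use random background probes as reference.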

[2] = tested on: LXRa:RXRa (NR concentration 270 nM, RXRa partner concentration 90 nM)
How it was run: as §1

[3] = tested on: LXRa homodimer (NR concentration 270 nM)
How it was run: as §1

[4] = tested on: LXRb:RXRa (NR concentration 270 nM, RXRa partner concentration 90 nM)
How it was run: as §1

[5] = tested on: LXRb homodimer (NR concentration 270 nM)
How it was run: as §1

[6] = tested on: PPARa:RXRa (NR concentration 270 nM, RXRa partner concentration 90 nM)
How it was run: as §1

[7] = tested on: PPARg:RXRa (NR concentration 180 nM, RXRa partner concentration 90 nM)
How it was run: as §1

[8] = tested on: PPARg:RXRa 270nM:90nM, anti-RXR (NR concentration 270 nM, RXRa partner concentration 90 nM)
How it was run: as §1

[9] = tested on: PPARg:RXRa 30nM:10nM, anti-RXR (NR concentration 30 nM, RXRa partner concentration 10 nM)
How it was run: as §1

[10] = tested on: PPARg:RXRa 90nM:30nM, anti-RXR (NR concentration 90 nM, RXRa partner concentration 30 nM)
How it was run: as §1

Row | Sequence | PBM binding z-score [1] | PBM binding z-score [2] | PBM binding z-score [3] | PBM binding z-score [4] | PBM binding z-score [5] | PBM binding z-score [6] | PBM binding z-score [7] | PBM binding z-score [8] | PBM binding z-score [9] | PBM binding z-score [10]
1 | TCATATAGGTAACAGGTGAAAGTCGGTGTGGTAA | 0.983 | 1 | 0.422 | 1.24 | 0.411 | 3.53 | 5.3 | 6.22 | 6.28 | 6.73
2 | TCTTGTTGGTCAAAGGTCACACACTCGAAATGCG | 5.68 | 5.8 | 4.46 | 5.63 | 2.85 | 6.46 | 10.7 | 9.31 | 9.15 | 10
3 | CATACAGGGTCAGCTAGGCCAGCGTAGGGACGGC | 4.29 | 2.94 | -0.144 | 1.98 | 0.387 | 4.38 | 3.25 | 2.9 | 0.559 | 2.04
4 | CAAACTAGGTCACCGGAAGGTCAAAGTACGCATG | 6.81 | 6.23 | 5.23 | 5.83 | 1.75 | 6.36 | 9.91 | 8.16 | 6.57 | 7.9
5 | TCTTGTAGATCACTAGAGGTTAAGAAAGTGCGCT | 0.684 | 5.11 | 1.63 | 2.67 | 0.128 | 1.88 | -0.00284 | 1.73 | 2.56 | 2.22
6 | CAAACTAGGTCACGAAAGGTCCAAGTCGAATGAC | 4.78 | 3.96 | 0.544 | 2.73 | 0.334 | 5.45 | 8.99 | 7.44 | 4.78 | 7.28
7 | CCGACTGGGGCAAAGGTAACCATACTCAGTACGA | 0.167 | 0.164 | -0.55 | 0.446 | -1.32 | 4.5 | 8.83 | 7.71 | 7.84 | 8.13
8 | CGAACGAGGGCAGGAGTTGATAGCAAATGCCGAT | -0.327 | -0.217 | -0.463 | -0.569 | -1 | 0.441 | 1.17 | 1.46 | -0.21 | 1.07
9 | AATACAGGGTCATCGTTGGCCAGAGTACGCACAG | 7.42 | 6.21 | 2.13 | 4.57 | 1.5 | 5.96 | 6.68 | 5.97 | 2.51 | 4.75
10 | CGAACTAGGTAATTGACAGGACAGTGAATAGTAA | -0.398 | -0.336 | 0.0257 | -0.434 | -0.603 | 0.979 | 1.09 | 0.555 | 0.0511 | 0.213
11 | ATCTCTAGGTAAGACTCAGTTGAGTGAAGAACGC | 0.19 | 0.256 | -0.143 | 0.303 | 0.234 | -0.0553 | 0.0512 | 0.121 | -0.116 | -0.195
12 | CCTACTGGGGCAAGGTTACCATAACGCACAGCCA | 0.343 | 0.654 | -0.167 | 0.621 | -0.484 | 2.59 | 4.74 | 4.44 | 2.15 | 4.29
13 | CGTCCAATGTCAAAGGTCAGTGAAGAGATGACGG | 4.62 | 4.48 | 1.56 | 3.64 | 0.773 | 5.18 | 6.67 | 6.88 | 4.57 | 6.96
14 | TCTTGTAGATGAAGCAGGTTAAGAAAGCCTGAGT | 0.563 | -0.122 | -0.489 | 0.276 | -0.649 | 0.511 | -0.527 | 0.925 | 2.72 | 1.69
15 | GCTCCTAGGTCAGGTTGGTCAGCTAACGGGTACG | 1.88 | 1.13 | 0.0623 | 1.09 | 0.0222 | 2.12 | 0.889 | 1.34 | -0.42 | 0.479
16 | ATACCAAGGTGATCATGAGGTCGTTGATACTAAC | 1.75 | 1.61 | 0.874 | 1.38 | -0.0501 | 1.89 | 0.785 | 0.728 | 0.266 | 0.604
17 | CCTTGCAGGCCAGGGTCACTCAAGCATTTCGCTT | 2.3 | 1.82 | -0.569 | 1.99 | -1.06 | 3.29 | 1.01 | 2.11 | -0.339 | 1.02
18 | CGAACTAGGTCATTGACAGGCCAGTGAATAGTAA | 4.02 | 2.69 | -0.0414 | 1.9 | -0.365 | 4.67 | 7.02 | 6.4 | 3.9 | 5.91
